Screening results as filed in PubChem BioAssay.
Shown are actives, neighbours in structure and some others; about 2.3% of the full set was active somewhere.
CHO-K1 Ca PAM = nonselective calcium activators in parental CHO-K1 cells, primary screen, counter-screen for M1 PAM project, cell-based, Fluo-8 calcium fluorescence, full deck, 1536-well | activation, % at 3 µM | ATP EC20; 0% at ATP EC20, 100% at ATP max | AID 602247, 2012 | 0.02% of 360,000 active;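 active means activation above the run cutoff, the mean activation of all test compounds plus 3 SD, cut at about 40% in these data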;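 further: peak over basal fluorescence ratio in a 140 s read after ATP addition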
M1 ag = human M1 muscarinic receptor agonists, primary screen, Fluo-8 calcium fluorescence, CHO-K1 cells, HTS; Muscarinic acetylcholine receptor M1 (Homo sapiens), P11229; CHO-K1 hM1, agonist mode; 0% DMSO, 100% acetylcholine EC100; activation, % at 3 µM; 0.33% of 360,000 active;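 active means activation above the run's mean compound activation plus 3 SD, cut at about 16% in these data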;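 further: peak over basal fluorescence ratio within a 140 s kinetic read after compound addition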
Target sequence (P11229 whole entry, looked up): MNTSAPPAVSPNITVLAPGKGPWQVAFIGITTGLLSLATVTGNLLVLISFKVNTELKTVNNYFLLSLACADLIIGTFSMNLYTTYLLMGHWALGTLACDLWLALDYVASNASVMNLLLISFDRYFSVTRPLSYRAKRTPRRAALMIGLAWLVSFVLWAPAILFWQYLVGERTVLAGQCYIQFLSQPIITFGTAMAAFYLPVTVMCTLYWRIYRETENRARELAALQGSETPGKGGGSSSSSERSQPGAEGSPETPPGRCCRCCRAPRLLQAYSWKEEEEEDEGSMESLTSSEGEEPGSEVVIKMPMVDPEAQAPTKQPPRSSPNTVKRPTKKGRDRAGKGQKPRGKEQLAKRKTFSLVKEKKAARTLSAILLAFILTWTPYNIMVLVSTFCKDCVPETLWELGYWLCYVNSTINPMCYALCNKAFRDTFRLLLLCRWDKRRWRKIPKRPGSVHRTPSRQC
CHO-K1 Ca antag = counter-screen for M1 antagonists: effect in parental CHO-K1 cells | ATP-induced calcium, Fluo-8 fluorescence | inhibition, % at 3 µM | 0.6% of 360,000 active;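 active means inhibition above a per-plate cutoff, the plate's mean sample inhibition plus 3 SD, cut at about 24% in these data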;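 further: 0% = DMSO plus EC80 ATP and 100% = DMSO alone without ATP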
M1 antag = human M1 muscarinic receptor antagonists, primary screen, CHO-K1 cells, Fluo-8 calcium fluorescence, 1536-well; Muscarinic acetylcholine receptor M1 (Homo sapiens), P11229; inhibition, % at 3 µM; 1.3% of 360,000 active; CHO-K1 hM1, ACh EC80 antagonist;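 active means percent inhibition above its own plate's cutoff, namely the mean of that plate's compound wells plus 3 SD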;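 further: peak over basal fluorescence ratio during 140 s after agonist addition; 0% = ACh EC80 plus DMSO and 100% = DMSO alone without agonist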
M1 ag parental = counter-screen for M1 agonists: effect in parental CHO-K1 cells | Fluo-8 calcium fluorescence; scaled to maximal ATP response, vehicle zero | 0.48% of 360,000 active | activation, % at 3 µM | AID 602248, 2012; in the data active means activation above about 15%;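 further: untransfected CHO-K1 host cells lacking M1 receptor as counterscreen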
CHRM1 PAM = human M1 muscarinic receptor positive allosteric modulators, primary screen, CHO-K1 cells, Fluo-8 calcium fluorescence, 1536-well; Muscarinic acetylcholine receptor M1 (Homo sapiens), P11229; CHO-K1 hM1, ACh EC20; 0% = ACh EC20, 100% = maximal ACh; activation, % at 3 µM; 0.088% of 360,000 active; AID 588819, 2011; in the data active means activation above about 19%, passing the limit was not always enough
Numbers without * were called inactive.

For CN(C)CCC1Sc2ccccc2Oc2ccccc21 (stereo unspecified) the results were CHO-K1 Ca PAM 14, M1 ag -4, CHO-K1 Ca antag -6, M1 antag 48*, M1 ag parental 1 and CHRM1 PAM -22.
For CCCCC(=O)Nc1ccc(C(=O)Nc2cccnc2)cc1 the results were CHO-K1 Ca PAM -2, M1 ag -3, CHO-K1 Ca antag 11, M1 antag 1, M1 ag parental 1 and CHRM1 PAM 3.
O=C(O)Cc1cccc(=O)c(O)c1C(=O)O was read as CHO-K1 Ca PAM 11, M1 ag -1, CHO-K1 Ca antag -4, M1 antag -7, M1 ag parental 0 and CHRM1 PAM 6.
For CN(C)S(=O)(=O)c1cccc(NC(=O)CNc2cccc(S(=O)(=O)N3CCCCC3)c2)c1 the results were CHO-K1 Ca PAM 15, M1 ag -5, CHO-K1 Ca antag -5, M1 antag 2, M1 ag parental 6 and CHRM1 PAM -4.
Screening CCOC(=O)C(NC(=O)CC)(N1CCc2ccccc2C1)C(F)(F)F (stereo unspecified) returned CHO-K1 Ca PAM 15, M1 ag -3, CHO-K1 Ca antag 3, M1 antag -16, M1 ag parental 2 and CHRM1 PAM 5.
Screening CCOC(=O)c1cc(CC)sc1NC(=O)c1cc(OC)c(OC)c(OC)c1 returned CHO-K1 Ca PAM -10, M1 ag -1, CHO-K1 Ca antag 32*, M1 antag 26, M1 ag parental 0 and CHRM1 PAM -10.
For CCOC(=O)c1c(C(C)(C)C)oc2ccc(OCC#N)cc12 the results were CHO-K1 Ca PAM 19, M1 ag -4, CHO-K1 Ca antag -12, M1 antag 28*, M1 ag parental 0 and CHRM1 PAM -17.
`CCc1cccc(NC(=O)CCS(=O)(=O)c2ccc(Br)cc2)c1` gave CHO-K1 Ca PAM 2, M1 ag -7, CHO-K1 Ca antag -8, M1 antag -3, M1 ag parental 0 and CHRM1 PAM 3.
For COc1cccc(N2CCN(C(=O)c3cccc(NC4=NC5CS(=O)(=O)CC5S4)c3)CC2)c1 (stereo unspecified) the results were CHO-K1 Ca PAM -6, M1 ag -2, CHO-K1 Ca antag 24*, M1 antag -6, M1 ag parental 5 and CHRM1 PAM -3.
`COc1ccc(Cc2nnc(NC(=O)c3ccc(F)cc3)s2)cc1OC` gave CHO-K1 Ca PAM -18, M1 ag -2, CHO-K1 Ca antag 29*, M1 antag 1, M1 ag parental 0 and CHRM1 PAM -1.
Screening Cc1cc(OCC(=O)N2CCN(c3ccccn3)CC2)c(C)cc1Br returned CHO-K1 Ca PAM -14, M1 ag -1, CHO-K1 Ca antag -1, M1 antag 11, M1 ag parental 1 and CHRM1 PAM -3.
COC(=O)c1ccsc1NC(=O)CN1CCN(c2ncccn2)CC1 was read as CHO-K1 Ca PAM -22, M1 ag 2, CHO-K1 Ca antag 25*, M1 antag -6, M1 ag parental 0 and CHRM1 PAM 18.
`O=C(CCNC(=O)c1ccccc1Cl)NCCC1=CCCCC1` gave CHO-K1 Ca PAM -10, M1 ag -2, CHO-K1 Ca antag 10, M1 antag -17, M1 ag parental 0 and CHRM1 PAM 5.
